SW480 rerep – inducers of DNA re-replication in SW480 colon cancer cells. actives 1.8% (n = 340,000). SW480 DNA re-replication, Hoechst DNA content imaging, 48 h. AID 624297. Potency, µM (highest dose often 46.1 µM), hits mostly activators; further: nearly all actives have a fitted effect of over 55% in size
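Compounds, transferred as 23 nL by pin tool, were incubated with cells for 48 hr; DNA content per nucleus was then quantified by Hoechst staining and fluorescence plate imaging.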
KB-V1 MDR tox – kills drug-selected multidrug resistant KB-V1 cells; KB-V1 MDR cells viability, CellTiter-Glo, 72 h; Potency, µM (doses to about 46.1 µM), usual class: cytotoxic; actives 3.4% (n = 400,000); further: nearly all actives have a fitted effect of over 60% in size
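Cytotoxicity via CellTiter-Glo luminescence after 72 h compound exposure at 37 degrees C. Cells: drug-selected KB-V1 line, DMEM phenol-red free plus 10% FBS. Compounds tested at multiple concentrations; normalized data fitted to concentration-effect curves.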
MCF10A rerep – induces DNA re-replication in MCF 10a normal breast cells; MCF 10A DNA re-replication, Hoechst nuclear intensity, 48 h; Potency, µM (series often up to 46.1 µM), actives largely listed as activators; actives 2.9% (n = 350,000); AID 624296; further: nearly all actives have a fitted effect of over 50% in size
ELG1 DNA repair – inhibitors of ELG1-dependent DNA repair in HEK293T cells; Potency, µM (highest dose often 46.1 µM), usual class: inhibitors; actives 2.3% (n = 330,000); HEK293T ELG1-luciferase reporter, luminescence, 16 h; DNA damage induced by 5-fluorouridine; further: nearly all actives have a fitted effect of over 55% in size
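In this reporter screen, reduction of luminescence relative to DMSO vehicle indicated activity. Compounds and 5-fluorouridine were added together to 2,000 cells per well, incubated for 16 hr at 37 °C, then developed with ONE-Glo.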
KB-3-1 tox – kills parental KB-3-1 adenocarcinoma cells; KB-3-1 viability, CellTiter-Glo ATP luminescence, 72 h; Potency, µM (top dose mostly 46.1 µM), actives largely listed as cytotoxic; actives 1.4% (n = 400,000); AID 1347075; further: nearly all actives have a fitted effect of over 60% in size
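Parental KB-3-1 adenocarcinoma cells in phenol-red-free DMEM with 10% FBS were pin-treated with compounds at several concentrations, incubated 72 h at 37 °C, and viability read by CellTiter-Glo luminescence; concentration-effect curves were fitted after normalization.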
A number is an active result; 0 = inactive; ? = inconclusive; - = no result given; [ ] = dose if it differs, or a comment. An excerpt weighted towards active compounds, which were near 8.1% of everything screened. The call rests on the fitted dose curve; in most records, active means well fitted curve in the direction sought with a large enough effect; inconclusive means small, poorly fitted or top-dose-only effect, or another doubt; inactive means no such curve, though single readings can be large; an effect the other way counts as inactive or inconclusive.

SMILES	SW480 rerep	KB-V1 MDR tox	MCF10A rerep	ELG1 DNA repair	KB-3-1 tox
COc1ccc(C2=Nn3c(nnc3-c3ccccc3F)SC2)cc1OC1CCOC1 (stereo unspecified)	10.3µM	20.6µM	?	0	2.06µM
CCCCNC(=O)C1CCC(Cn2c(=O)c3sccc3n(CC(=O)N3CCCC3)c2=O)CC1 (stereo unspecified)	-	0	-	-	0
COc1cccc(Oc2cnc(N)nc2-c2ccc(OC)cc2O)c1	7.3µM	2.6µM	6.5µM	0	6.5µM
COc1ccccc1Nc1sc(C(=O)c2ccc(F)cc2)c(N)c1S(=O)(=O)c1ccc(C)cc1	-	?	-	-	0
CC(C)OC(=O)C(CC(=O)O)NCc1ccccc1 (stereo unspecified)	0	0	0	0	0
CCOC(=O)c1c(NC(=S)N2CCOCC2)sc2c1CCN(C(=O)OCC)C2	?	?	?	23µM	0
O=C(c1noc2c1CCCC2)N1CCN(c2ccccc2)CC1	0	18µM	0	0	0
O=C(c1ccc(NS(=O)(=O)c2ccccc2)cc1)N1CCCCCC1	0	?	0	0	0
COc1ccc(OC)c(Nc2cc(-c3ccccc3)nc(N)n2)c1	2.6µM	1.3µM	0.65µM	0	1µM
CCOc1ccccc1Oc1cn[nH]c1-c1ccc(O)cc1O	0	0	0	0	0
CC[n+]1c(/C=C2/C=C(C)CC(C)C2)sc2ccccc21 (stereo unspecified)	0	0	?	?	?
COc1ccccc1NC(=O)Nc1ccc(Cl)c(S(=O)(=O)Nc2ccccc2OC)c1	0	0	0	?	0
N#C/C(=C\c1cccc(O)c1)C(=O)Nc1ccc2c(c1)OCCO2	0	0	?	?	0
Cc1ccccc1NC(=O)CSc1nc2ccccc2c(=O)n1C	0	?	0	14.6µM	?
O=C(Nc1cc(Cl)ccc1N1CCOCC1)c1ccco1	0	0	0	0	0
CC(C)(C)C(=O)C[n+]1ccccc1	0	0	0	0	0
O=C(C1CCCN(S(=O)(=O)c2ccccc2[N+](=O)[O-])C1)N1CCCC1 (stereo unspecified)	0	11.6µM	0	0	0
CCCN1C2CCCC1CC(NC(=S)NCCCOCC)C2 (stereo unspecified)	0	8.2µM	0	0	0
COc1ccc(C(=O)CSc2nnc(-c3cccnc3)n2Cc2ccco2)cc1	0	0	0	0	0
O=C(NCC1COc2ccccc2O1)c1ccc(NC(=O)C(c2ccccc2)c2ccccc2)cc1 (stereo unspecified)	23µM	0	?	?	0
CC(C)(C)c1ccc(Oc2nc3ccccn3c(=O)c2/C=C(\C#N)c2nc3ccccc3s2)cc1	-	0	-	-	0
O=C(c1ccccc1Cl)N1CCn2c1nc1ccccc12	0	0	0	0	0
COc1ccc2nc3cccc(OC)c3nc2c1	?	0	1.3µM	?	0
CC(C)(C)NCCC(O)c1cc(C(F)(F)F)nc2c(C(F)(F)F)cccc12 (stereo unspecified)	?	21µM	0	-	?
C/C(=N\NC(=O)c1nnn(-c2nonc2N)c1C)c1ccc(-c2ccccc2)cc1	0	?	0	?	?
SMILES	SW480 rerep	KB-V1 MDR tox	MCF10A rerep	ELG1 DNA repair	KB-3-1 tox
Cc1occc1C(=O)Nc1ccc2c(c1)OCCO2	0	13µM	0	?	0
CCn1c(=O)c(=O)[nH]c2cc(C(=O)NC3CC3)ccc21	0	0	0	0	0
COc1ccc(-c2cc(-c3ccc(Cl)cc3)c(C#N)c(SCC(=O)O)n2)cc1	0	0	16.4µM	0	0
O=C(CN1CCN(c2ccc(O)cc2)CC1)Nc1ccc(SC(F)F)cc1	0	0	?	9.2µM	?
O=C(COC(=O)c1c2c(nc3ccccc13)CCN(Cc1ccccc1)C2)Nc1c(F)cccc1F	0	18µM	?	5.8µM	0
CC1CCN(S(=O)(=O)c2nnc(NC(=O)c3ccc(C(C)C)cc3)s2)CC1	-	0	-	-	0
COc1ccc(-c2ccc(/C=C3/C(=N)N4C(C)=CSC4=NC3=O)o2)c([N+](=O)[O-])c1	0	?	20.6µM	?	0
COc1ccccc1-c1cn[nH]c1-c1ccc(OCc2ccc([N+](=O)[O-])cc2)cc1O	0	0	0	?	0
COc1ccc(C(CNc2ncnc3sccc23)N(C)C)cc1OC (stereo unspecified)	0	?	0	0	0
N=c1c(C(=O)NCC2CCCO2)cc2c(=O)n3ccccc3nc2n1C1CCCC1 (stereo unspecified)	?	0	5.2µM	?	0
Cc1cccc(CN2C(=O)CSc3ccc(C(=O)NC4CC4)cc32)c1	0	?	0	0	0
CCOc1ccc2oc(C(=O)N(Cc3nnc(-c4ccccc4Cl)o3)C3CC3)c(C)c2c1	0	?	0	9.2µM	0
COc1ccc2c(c1OC)C(=O)N1c3ccccc3C(=O)N(c3ccccc3F)C21 (stereo unspecified)	0[9.22 µM]	5.8µM	?	?	0
CCOc1ccc(NC(=O)Nc2cccn(Cc3ccccc3)c2=O)cc1	0	5.8µM	0	?	?
COc1ccc(OCCCc2c(C)n[nH]c2C)cc1	0	0	0	0	0
Cc1c(F)cccc1NS(=O)(=O)c1ccc2c(c1)c(=O)n(C)c(=O)n2C	0	0	0	?	0
Cc1cc(C)c(C#N)c(SCc2cc3c(cc2Cl)OCO3)n1	?	?	0	0	0
Oc1cc(NCc2ccc(F)cc2)cc2cccnc12	?	0	?	?	6.5µM
CC(=O)Nc1ccc(-c2ccnc3c2CC(C(=O)NCC2CCOCC2)O3)cc1 (stereo unspecified)	-	0	-	-	5.8µM
CCNC(=S)Nc1scc(-c2ccccc2)c1C(=O)OCC	0	?	?	0	?
S=C1SCN(CC2CC2)CN1CC1CC1	5.8µM	0	0	0	0
CCN(CC)c1ccc2c(C)c(CN3CCOCC3)c(=O)oc2c1	21µM	0	5.8µM	0	0
COc1ccccc1CN1C[C@@H]2C[C@@H](c3ccc(C)c(C)c3)N3CCC[C@@]23C1=O	4.1µM	0	0	?	0
COc1ccc(S(=O)(=O)N(CC(=O)N2CCN(c3ccccc3OC)CC2)c2ccccc2)cc1	0	?	0	20.6µM	?
O=C(NC1CC2CCCC(C1)N2S(=O)(=O)c1ccccc1)C1CCCCC1 (stereo unspecified)	0	?	0	0	0
CCc1ccc(NC(=O)CCc2ccc(C)o2)cc1	?	0	16µM	0	?
FC(F)Sc1ccc(-n2cc(-c3ccc(Cl)cc3)[n+]3c2CCC3)cc1	0	0	0	0	18µM
CC1=C(C(=O)Nc2ccc(F)cc2F)C2(CCN(C(C)C)CC2)OC1=O	-	?	-	-	0
CC(=O)Nc1ccc(NC(=O)COc2cc(O)c3c(c2)OC(C)(C)CC3=O)cc1	0	0	0	0	0
COC(=O)c1ccccc1NC(=O)Cn1c(-c2nonc2N)nc2ccccc21	0.32µM	?	0.16µM	0	0.63µM
